# An excerpt weighted towards active compounds, which were near 9.2% of everything screened.
# Rab9 prom act: qHTS Assay for Rab9 Promoter Activators; Huh7 Rab9 promoter-luciferase reporter, luminescence, 24 h; Potency, µM (highest dose often 9.22 µM), without a hit: at the highest dose activation, negative = inhibition, usual class: activators; hit rate 2.8% among 320,000; AID 485297, 2010; note: % of control where 0% means no effect; nearly all actives have a fitted effect of over 60% in size
#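 Luminescence from Amplite-detected luciferase (10 minutes, ambient) reports Rab9 promoter activation. Before that, stable Rab9-luciferase Huh7 cells (1500/well, reduced-serum OP-MEM I plus 10% FBS) were exposed to compound for 24 hours at 37C.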
# NPC1 promoter act: qHTS Assay for NPC1 Promoter Activators; Huh7 NPC1 promoter luciferase reporter, 24 h; hit rate 2.4% among 320,000; Potency, µM (titrated, usually from 9.22 µM), for inactives: at the highest dose activation, hits mostly activators; note: % of control where 0% means no effect; nearly all actives have a fitted effect of over 60% in size
#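 Huh7 reporter cells (NPC1 promoter driving luciferase) are dosed with compound for 24 h at 37 °C, 5% CO2; luciferase detection reagent is then added and luminescence measured after 10 min at ambient temperature.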
# SMN2 splice up: qHTS Assay for Enhancers of SMN2 Splice Variant Expression; AID 1458, 2008; hit rate 2.8% among 210,000; Potency, µM (series often up to 46.1 µM), for the others: at the highest dose activity change, positive = activation, actives largely listed as activators; HEK293 SMN2-luciferase splicing reporter, luminescence, 30-36 h; note: % of control where 0% means no effect; nearly all actives have a fitted effect of over 55% in size
#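 qHTS luciferase splicing reporter: luminescence rises when SMN2 exon 7 is included in transfected HEK293 cells. Compound exposure lasted 30-36 h at 37C, with 4.5 mM final sodium butyrate as control, followed by a ONE-Glo read.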
# ELG1 genotoxic: qHTS screen for small molecules that induce genotoxicity in human embryonic kidney (HEK293T) cells expressing luciferase-tagged ELG1. HEK293T ELG1-luciferase reporter, luminescence, 16 h. Potency, µM (highest dose often 46 µM), for inactives: top-dose activity change, positive = activation, usual class: activators. hit rate 1.3% among 330,000. AID 504466, 2011; note: % of control where 0% means no effect; nearly all actives have a fitted effect of over 60% in size
#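 Quantitative HTS format in 1536-well plates. HEK293T ELG1-luciferase reporter cells receive test compound and are incubated 16 hr at 37 °C, 5% CO2; ONE-Glo added, 30 min room temperature, then luminescence read.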
# FLuc modulator: qHTS profiling assay for firefly luciferase inhibitor/activator using purifed enzyme and Km concentrations of substrates (counterscreen for miR-21 project); Luciferin 4-monooxygenase (Photinus pyralis), P08659; purified FLuc, Km substrates, luminescence inhibition; Potency, µM (highest dose often 57.5 µM), without a hit: at the highest dose activity change, negative = inhibition, most hits filed as inhibitors; hit rate 6.9% among 360,000;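 note: plate controls were vehicle for no effect and reference inhibitor for full effect; nearly all actives have a fitted effect of over 55% in size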
# Target sequence (P08659 whole entry, looked up): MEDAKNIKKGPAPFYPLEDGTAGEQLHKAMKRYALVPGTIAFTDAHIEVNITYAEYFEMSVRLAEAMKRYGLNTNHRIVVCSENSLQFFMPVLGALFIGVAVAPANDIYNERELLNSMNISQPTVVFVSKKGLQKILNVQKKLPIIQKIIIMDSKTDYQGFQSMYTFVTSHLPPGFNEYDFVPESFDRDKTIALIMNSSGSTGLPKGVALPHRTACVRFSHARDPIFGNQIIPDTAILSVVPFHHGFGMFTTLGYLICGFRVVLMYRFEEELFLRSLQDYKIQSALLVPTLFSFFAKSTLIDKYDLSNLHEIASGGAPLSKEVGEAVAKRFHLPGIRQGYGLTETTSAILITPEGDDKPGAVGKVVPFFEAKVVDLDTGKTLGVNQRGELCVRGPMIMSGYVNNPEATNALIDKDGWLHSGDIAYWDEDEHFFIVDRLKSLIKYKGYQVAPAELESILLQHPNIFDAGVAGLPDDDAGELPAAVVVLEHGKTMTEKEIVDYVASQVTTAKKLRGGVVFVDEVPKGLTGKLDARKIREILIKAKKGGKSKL
#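 Biochemical qHTS of compounds, final roughly 60 µM downward over six points, against 10 nM purified firefly luciferase using Km concentrations of substrates (10 uM D-luciferin, 10 uM ATP) in Tris acetate pH 7.5 buffer; luminescence output.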
# ELG1 repair inh: qHTS screen for small molecules that inhibit ELG1-dependent DNA repair in human embryonic kidney (HEK293T) cells expressing luciferase-tagged ELG1; hit rate 2.3% among 330,000; HEK293T ELG1-luciferase reporter, luminescence, 16 h; DNA damage induced by 5-fluorouridine; Potency, µM (titrated, usually from 46.1 µM), without a hit: at the highest dose activity change, negative = inhibition, most hits filed as inhibitors; note: % is set by controls: 0 for no effect and ±100 for the full control effect; nearly all actives have a fitted effect of over 55% in size
#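 Reporter activity after DNA damage by 5-fluorouridine is monitored. Compound-treated cells incubate 16 hr at 37 °C, then ONE-Glo is added for 30 min before luminescence reading.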
# * = called active by the depositor; ? = inconclusive; . = no result shown. Calls come from the whole dose curve; as a rule, active = well fitted curve in the direction sought with a large enough effect; inconclusive = small, poorly fitted or top-dose-only effect, or another doubt; inactive = no such curve, though single readings can be large; an effect the other way counts as inactive or inconclusive. Potency is the fitted concentration of half-maximal effect.
SMILES,Rab9 prom act,NPC1 promoter act,SMN2 splice up,ELG1 genotoxic,FLuc modulator,ELG1 repair inh
COCCn1c(C)cc(/C=C2/SC(=O)N(CC(=O)N3CCCC3)C2=O)c1C,16%,2%,.,17%,19µM*,20%
Cc1nc(NC(=O)c2cncc(Br)c2)ccc1Br,?,?,.,5%,0%,?
O=C(NCc1ccco1)c1ccc(-c2ccc(Cl)cc2)o1,25%,18%,-10%,3%,15µM*,?
CCC(=O)N1CCc2cc(S(=O)(=O)NCCC(=O)Nc3cc(C)ccc3OC)ccc21,.,.,1%,.,-9%,.
O=C(Cc1ccccc1[N+](=O)[O-])NNC(=O)c1cccs1,-2%,8%,.,-3%,-2%,?
CCc1cccc2c(C(=O)COC(=O)c3cnc(C)cn3)c[nH]c12,-5%,-1%,.,-1%,-3%,-2%
CCCC[C@H]1C[C@@H]1[C@@H]1N(C(C)=O)[C@H](c2cccc(OC)c2)CC12CC2,.,.,-16%,.,.,.
O=C(Cc1c(F)cccc1Cl)Nc1ccc(S(=O)(=O)Nc2nccs2)cc1,-6%,1%,.,0%,0%,-1%
COc1ccc(/C=C2\Cc3ccccc3C2=O)cc1OC,-2%,12%,.,16µM*,3.4µM*,?
CCC(CC)NC(=O)c1cccc(NC(=O)C(C)C)c1,-1%,-1%,?,-1%,0%,6%
O=C(O)c1ccc(NC(=O)c2cccc(C(=O)Nc3ccc(C(=O)O)cc3)c2)cc1,3%,-4%,.,0%,-15%,13%
COc1ccc(NC(=O)Nc2cccc3c2O[C@H](CN(C)S(=O)(=O)c2ccc(OC)cc2)[C@@H](C)CN([C@H](C)CO)C3=O)cc1,.,.,.,-6%,.,21µM*
COCCNC(=O)CN1C(=O)c2cccc3cccc1c23,4%,-8%,.,-3%,-11%,?
Cc1occc1C(=O)N/N=C/c1ccc(-c2ccccc2)cc1,0.4µM*,0.32µM*,.,0.16µM*,0.67µM*,?
CC(C)(C)c1cc(-c2csc(Nc3ccccc3)[n+]2Cc2ccc(C(=O)O)cc2)cc(C(C)(C)C)c1O,-2%,-2%,.,-18%,-1%,16µM*
Oc1ccccc1/C=N/Nc1ncc(Br)cn1,25%,-3%,-73%,16µM*,?,?
COc1ccc(-c2csc3nc(-c4cccnc4)nc(N4CCC(C(N)=O)CC4)c23)cc1OC,-3%,-1%,14µM*,-2%,2%,-13%
NC(=O)c1ccccc1NC(=O)c1ccc2ccccc2c1,0.56µM*,0.89µM*,.,2.3µM*,0.54µM*,?
COc1ccc(CCNC(=O)c2cc3c(=O)[nH]c4ccc(C)cc4c3s2)cc1OC,.,.,-7%,.,-7%,.
CCOc1ccc(-c2nnc(SCC(=O)N3CCOCC3)o2)cc1,2.2µM*,?,?,?,11µM*,?
CCc1ccc(NC(=O)CSc2ccc3nc(-c4ccc(OC)cc4)cn3n2)cc1,.,.,.,.,2.7µM*,.
O=C(c1ccco1)N1CCN(C(=O)c2ccc(-c3ccccc3Cl)o2)CC1,2.8µM*,?,.,14%,9.5µM*,?
CCN(CC)S(=O)(=O)c1ccc(/C=C/C(=O)OCC(=O)N(C)C)cc1,-1%,-2%,-2%,0%,-2%,-9%
CC(O)Cc1cn(CC(=O)N2CCN(C(=O)OC(C)(C)C)CC2)nn1 (stereo unspecified),8%,0%,.,0%,1%,20%
COc1ccc(-c2csc(NC(=O)C3CCN(C(=O)c4ccc(F)cc4)CC3)n2)cc1OC,-20%,-11%,.,-11%,-5%,15µM*
SMILES,Rab9 prom act,NPC1 promoter act,SMN2 splice up,ELG1 genotoxic,FLuc modulator,ELG1 repair inh
NC(=O)c1cc(C(=O)Cc2ccc(Cl)cc2)c[nH]1,?,14%,.,15%,-19%,?
Cc1cc(C(=O)N/N=C/c2ccccc2)c(C)o1,3.2µM*,?,.,?,11µM*,?
COc1ccc(NC(=O)CN2C(=O)NC(C)(c3ccccc3)C2=O)cc1Cl (stereo unspecified),-3%,-1%,.,2%,21µM*,4%
CC(C)c1ccc(NC(=O)c2cc3c(s2)-c2ccccc2SC3)cc1,.,.,-4%,.,-11%,.
CCNC(=S)N/N=C/c1sc(N2CCCCC2)nc1-c1cccs1,?,26%,.,?,1.9µM*,?
O=C(NC1CCCCCCC1)c1ccc(Br)o1,-4%,22%,.,6%,?,?
CCC(C)NC(=O)c1cc(-c2ccc(OC)cc2)on1 (stereo unspecified),3.2µM*,2.8µM*,10µM*,?,6µM*,?
Cc1cc(NC(=O)Nc2ccc(Cl)cc2)no1,27%,27%,.,12%,?,?
COc1ccc(S(=O)(=O)N(C)C)cc1NC(=O)CSc1nnc(-c2cccnc2)o1,0%,4%,-3%,3%,-2%,4%
COC(=O)N/N=C\C=C\c1ccc2c(c1)OCO2,3.5µM*,4µM*,6%,2%,15µM*,6%
O=C(Nc1ccc(NC(=O)c2ccco2)nc1)c1cccc(F)c1,3.2µM*,0.89µM*,.,?,5.4µM*,?
COc1ccc(C(=O)Nc2ccc(S(=O)(=O)Nc3ncccn3)cc2)cc1OC,-1%,-9%,.,0%,5%,-7%
Cc1c(C(=O)Nc2cc(S(=O)(=O)N3CCOCC3)ccc2N2CCOCC2)oc2ccccc12,0%,-15%,-8%,-15%,-1%,16µM*
COc1ccc(Cl)cc1NC(=O)C(=O)N/N=C/c1cc(C)n(-c2ccc(C)cc2)c1C,-1%,-3%,9%,1%,3.4µM*,8%
N#Cc1ccc(CSc2nnc(-c3ccccn3)n2-c2ccccc2)cc1,-4%,-1%,-30%,-1%,8%,-25%
CC1(C)CC(=O)C=C(NC2=CC3OC(c4ccccc4)OCC3OC2=O)C1 (stereo unspecified),0%,-6%,-11%,-8%,0%,13µM*
COc1ccccc1NC(=O)CSc1nnc(CCNC(=O)c2ccc(C)cc2)n1C,25%,9%,.,6%,15µM*,?
COc1ccc(-n2nnnc2SCC(=O)Nc2ccc3c(c2)OCCO3)c(OC)c1,8%,7%,-22%,-1%,?,21µM*
O=C1N[C@H](Cc2ccccc2)COC(=O)[C@H](Cc2ccc(F)cc2)C/C=C\C[C@@H]1CC(=O)N(CCO)Cc1ccccc1,.,.,.,-8%,.,?
O=C(Nc1ccc(Cl)cc1)Nc1cc([N+](=O)[O-])ccc1F,-1%,1%,-16%,-13%,?,13µM*
Cc1cc(=O)[nH]c(N=N/C(=N/Nc2ccccc2C)c2ccccc2)n1,-29%,-16%,-94%,4%,-20%,?
CCOc1ccc(NC(N)=O)cc1,0%,1%,0%,5%,15%,10%

# High-throughput results: PubChem BioAssay, National Center for Advancing Translational Sciences (NCATS)
